About 200 (0.059%) of roughly 340,000 compounds were called active. The sample as a whole holds a higher share of actives than the screen did. Values without a mark were called inactive. Rule as the data show it: active = inhibition above about 34%; inactive = the rest.
biological target: Diacylglycerol lipase-beta (Homo sapiens) (UniProt Q8NCG7); assay: inhibition of human DAGLB hydrolase activity – biochemical, fluorescence, HTS, primary screen (AID 504411); settings: HEK293T DAGLB membrane lysate, EnzChek fluorogenic substrate; at 5.17 µM; active compounds read high;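 also: 0% = enzyme with vehicle and 100% = wells lacking enzyme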
Sequence (Q8NCG7 whole entry, looked up): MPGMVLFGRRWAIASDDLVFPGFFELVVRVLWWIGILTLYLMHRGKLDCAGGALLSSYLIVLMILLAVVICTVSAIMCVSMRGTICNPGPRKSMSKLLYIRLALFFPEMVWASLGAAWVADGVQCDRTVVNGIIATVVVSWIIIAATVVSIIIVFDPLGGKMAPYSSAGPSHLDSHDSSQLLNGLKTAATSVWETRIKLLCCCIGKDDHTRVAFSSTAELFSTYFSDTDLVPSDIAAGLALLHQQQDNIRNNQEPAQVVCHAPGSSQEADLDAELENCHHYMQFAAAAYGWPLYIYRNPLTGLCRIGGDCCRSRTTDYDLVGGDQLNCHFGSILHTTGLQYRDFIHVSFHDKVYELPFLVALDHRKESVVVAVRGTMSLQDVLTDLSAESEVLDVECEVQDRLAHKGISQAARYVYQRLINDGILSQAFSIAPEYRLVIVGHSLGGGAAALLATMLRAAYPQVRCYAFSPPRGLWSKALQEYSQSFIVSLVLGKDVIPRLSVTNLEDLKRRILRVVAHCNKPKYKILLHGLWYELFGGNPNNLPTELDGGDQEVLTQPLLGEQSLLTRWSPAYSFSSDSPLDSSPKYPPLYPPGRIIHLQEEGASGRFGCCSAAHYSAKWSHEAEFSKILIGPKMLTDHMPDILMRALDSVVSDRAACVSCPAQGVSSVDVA

| Structure (SMILES) | inhibition |
| --- | --- |
| Cc1nn(C)c(C)c1CN(C(=O)CCc1nnc(Cc2c[nH]c3ccccc23)o1)C(C)C | 1.36% |
| O=S1(=O)CCO[C@H]2Cc3ccccc3[C@H]2N1Cc1ccccc1 | -1.47% |
| COc1cc(C2C(C(=O)c3sc(C)nc3C)=C(O)C(=O)N2CCN(C)C)cc(OC)c1OC (stereo not given) | 0.65% |
| O=C(/C=C/c1ccc(Cl)cc1)NCCCn1ccnc1 | -2.05% |
| COc1ccc(C(=O)NCc2ccc(C)cc2)cc1S(=O)(=O)N1CCCC1 | -0.31% |
| Cc1ccccc1CSc1nnc(Cn2c(=O)sc3ccccc32)n1C | 0.6% |
| CCOC(=O)C1=NN(c2ccc(Cl)cc2)/C(=C/C2=NCCc3cc(OC)c(OC)cc32)S1 | 3.17% |
| COc1ccc(C(=O)c2c(C)oc3cc([N+](=O)[O-])c(O)c([N+](=O)[O-])c23)cc1 | 21.1% |
| CCCNC(=O)CCn1cc(-c2ccc(OC)cc2)nc1CCN | -2.88% |
| COc1ccc(S(=O)(=O)Nc2ccc3cn[nH]c3c2)cc1[N+](=O)[O-] | -1.73% |
| CCOC(=O)N1CCC(O)(c2cc(C)c(C)cc2C)CC1 | -4.76% |
| COc1ccccc1C(=O)NC(=O)COC(=O)C1CC1 | 3.34% |
| Cc1ccc(OC(=O)c2c(C)nn(-c3ccccc3)c2C)cc1 | -9.87% |
| CC(=O)c1c(C)[nH]c(C(=O)CN2C(=O)NC(C)(C)C2=O)c1C | 2.12% |
| CN(c1ccccn1)c1ncnc2[nH]ncc12 | 0.01% |
| O=C(Cn1ncc2c3ccccc3n(Cc3ccccc3)c2c1=O)NCCCN1CCOCC1 | -2.32% |
| CCOCCn1[nH]c2ccccc2c1=O | -1.38% |
| O=c1[nH]c2c(c(=O)n1-c1ccccc1)CCO2 | 0.85% |
| COc1ccc(S(=O)(=O)N/N=C\c2ccc(OC)c(COc3ccc(C)cc3[N+](=O)[O-])c2)cc1 | -2.91% |
| COc1ccc(C(=O)Cn2nnc(-c3ccc(N4CCOCC4)cc3)n2)cc1OC | 0.4% |
| O=C(N[C@@H]1C/C=C\C[C@@H](CC(=O)N(CCO)Cc2ccccc2)C(=O)N[C@H](Cc2ccccc2)COC1=O)OCC1c2ccccc2-c2ccccc21 | -1.54% |
| O=C1N(c2ccc(Cl)cc2)C(c2ccc(Cl)cc2)N2CCCN12 (stereo not given) | -1.46% |
| Cc1nc2ccc(S(=O)(=O)N(C)CC(=O)NC(C)c3ccccc3)cc2s1 (stereo not given) | 1.36% |

| Structure (SMILES) | inhibition |
| --- | --- |
| COc1ccc(NC(=O)C[C@H]2C(=O)N(CCc3ccccc3)C[C@@H]2C)cc1 | -3.33% |
| C=CCN(C(=O)Cn1ncc2c1-c1cc(C)ccc1OC2)c1ccccc1 | -2.66% |
| CC(=O)Nc1ccc(NS(=O)(=O)c2cc(C)sc2C)cc1 | 2.41% |
| Nc1ccc(Cl)c(S(=O)(=O)Nc2ccccc2Cl)c1 | 2.95% |
| O=C1COc2ccc(C(=O)COC(=O)c3ccccc3Cl)cc2N1 | -2.51% |
| CCOC(=O)C1CCN(C(=O)C2(NC(=O)Nc3cccc(F)c3)CCCCC2)CC1 | 1.05% |
| CN(c1ccc(OCC(=O)OCC(=O)Nc2cccc([N+](=O)[O-])c2)cc1)S(=O)(=O)c1ccc(F)cc1 | -2.67% |
| Cc1c(C(=O)NCC(c2ccco2)N2CCCC2)oc2ccc(Cl)cc12 (stereo not given) | -3.86% |
| Cc1ccc(S(=O)(=O)N2[C@@H](c3ccc(Br)cc3)C(C(=O)O)=C[C@H]2CC2CCCC2)cc1 | 7.5% |
| CCOc1ccccc1OCCCNCc1ccccc1 | -2.73% |
| COC(=O)c1ccccc1NS(=O)(=O)c1ccc2[nH]c(=O)[nH]c2c1 | -1.28% |
| COc1ccc(CNC(=O)C(=O)N2CCC3(CC2)OCCN3S(=O)(=O)c2ccc(C)cc2)cc1 | -1.66% |
| COC(=O)CN1C(C)=Nc2ccc(Br)cc2C1c1ccccc1 (stereo not given) | 0.08% |
| O=C1CCCN1CCCNC(=S)Nc1ccc(F)c(Cl)c1 | 0.01% |
| O=C1Cc2cc(S(=O)(=O)Nc3cccc(F)c3)ccc2N1 | 0.82% |
| CCOc1ncccc1C(=O)NNC(=O)c1cccc(S(=O)(=O)Nc2ccccc2OC)c1 | 1.16% |
| C=CCOc1nc2c(c(=O)n(C)c(=O)n2C)n1Cc1ccc(Cl)cc1Cl | -0.75% |
| O=C(NNC(=O)c1ccccc1O)c1ccccc1O | 3.19% |
| O=C(CCNC(=O)c1ccc([N+](=O)[O-])cc1)NC1CCCCC1 | 0.66% |
| O=C(COC(=O)c1ccc(O)cc1O)NC(=O)c1ccccc1 | 1.38% |
| Cc1cc(NC(=O)Nc2c[nH]c(=O)[nH]c2=O)ccc1Br | -0.76% |
| Cc1cc(=O)n2nc(N3CCCC(C(=O)NCc4cccc(Cl)c4)C3)sc2n1 (stereo not given) | -0.02% |
| CCc1c(C)sc(NC(=O)OC)c1C(=O)N1CCOCC1 | -2.33% |

| Structure (SMILES) | inhibition |
| --- | --- |
| O=C(Nc1cccc(Cl)c1)C1CCCN(c2cnccn2)C1 (stereo not given) | -0.35% |
| COCCNC(=O)CCCN1C(=O)c2ccccc2Sc2ncccc21 | 0.34% |
| COCCCN1C(=O)C(CC(=O)NCc2cccs2)CC(C(=O)N2CCOCC2)=C1C (stereo not given) | -1.14% |
| COCCCNC(=O)[C@H]1N2C(=O)c3ccccc3C2SC1(C)C (stereo not given in full) | -1.33% |
| CCc1cccc(C)c1NS(=O)(=O)c1c(C)nc2sccn2c1=O | -0.01% |
| CCOC(=O)C1CSC(CC(=O)Nc2ccc(OCC)cc2)C(=O)N1 (stereo not given) | 0.21% |
| Cc1ccc(-c2nn(C(C)(C)C)c3ncnc(N)c23)cc1 | -2.33% |
| CC(=O)Nc1ccc(N2C(=O)C3C4CC(=O)C(c5ccccc54)C3C2=O)cc1 (stereo not given) | 2.73% |
| COCc1ccc(CN2CCC(Oc3ccc(C(=O)NCc4ccccn4)cc3)CC2)o1 | -0.42% |
| CC(=O)c1nn(-c2cccc(C(F)(F)F)c2)c(=O)[nH]c1=O | -0.12% |
| O=C(O)CCCCCCCCc1cn(CN2C(=O)c3ccccc3C2=O)nn1 | 1.19% |
| O=c1[nH]c(=O)n(Cc2ccco2)c2c1C(C(F)(F)F)(C(F)(F)F)N=C(c1ccco1)N2 | -0.13% |
| O=C(CCCN=C1NS(=O)(=O)c2ccccc21)OCC(=O)c1ccc(F)c(F)c1 | 1.93% |
| O=C(CN1CCC(NC(=O)C2CC2)CC1)Nc1ccccc1[N+](=O)[O-] | 1.28% |
| COc1ccccc1NS(=O)(=O)c1ccc(C(=O)N2CCN(c3ccccc3O)CC2)cc1 | 3.47% |
| COc1ccc(C(=O)OCC(=O)Nc2cc(C)on2)cc1F | 1.42% |
| CCC(=O)Nc1ccc(S(=O)(=O)NCC2CCCO2)cc1 (stereo not given) | 0.13% |
| Cc1nc(NC(=O)c2ccc3c(c2)OCCO3)ccc1Br | -9.56% |
| O=C(O)c1ccc(/C=N/NC(=S)NCc2ccccc2)cc1 | 3.11% |
| Cc1ccnc(NC(=O)CCC(=O)N(CC(=O)NCCc2ccccc2)Cc2cccs2)c1 | -0.29% |
| COC(=O)CC1=NN(c2nc(C)cc(C)n2)C(=O)C1 | -2.2% |
| Nc1ccc(OCC(O)C[n+]2ccc(CCS(=O)(=O)[O-])cc2)cc1 (stereo not given) | 0.26% |
| Cn1c(-c2ccc(C(=O)c3ccccc3)s2)nc2ccccc21 | -0.73% |

| Structure (SMILES) | inhibition |
| --- | --- |
| CS(=O)(=O)N1CCCC(C(=O)Nc2ccccc2C(F)(F)F)C1 (stereo not given) | -1.81% |
| Cc1nn(-c2ncccn2)c2c1C(=O)CC(C)(C)C2Br (stereo not given) | -0.78% |
| CCCN(CCC)S(=O)(=O)c1ccc(C(=O)N2CC3CCC(CC3)C2)cc1 | -8.08% |
| C[C@H](CO)N1C[C@H](C)[C@@H](CN(C)C(=O)NC2CCCCC2)Oc2ccc(NC(=O)c3ccncc3)cc2C1=O | -0.14% |
| CCN(CC(=O)NCc1cccs1)C(=O)c1cccc(S(=O)(=O)Nc2ccccc2OC)c1 | 0.52% |
| CCCCn1c(N)c(N(CC(C)C)C(=O)C2CSC3(C)CCC(=O)N23)c(=O)[nH]c1=O (stereo not given) | 0.2% |
| Nc1ccccc1-c1nc2ccncc2[nH]1 | 0.67% |
| Cc1ccnc(NC(=O)C2CCN(S(=O)(=O)c3c(C)c(C)cc(C)c3C)CC2)c1 | -5.56% |
| O=[N+]([O-])c1cc(S(=O)(=O)CCCN2CCOCC2)ccc1F | -0.41% |
| COc1cccc(/C=C2\SC(=S)N(CCCC(=O)N3CCOCC3)C2=O)c1 | -4.26% |
| Cc1ccc(OCCCCN2CCCCC2)c(Br)c1 | 1.62% |
| COC(=O)c1cc(N2CCNCC2)nc2ccccc12 | 1.6% |
| Cc1ccc(N2CC(C(=O)N3CCC4(CC3)CC(=O)c3ccccc3O4)CC2=O)cc1C (stereo not given) | -0.05% |
| O=C(CCc1ccc(O)cc1)NN=Cc1cc(Br)ccc1O | 3.63% |
| COC(=O)c1cccc(N2C(=O)C3C4C=CC(CC4)C3C2=O)c1 (stereo not given) | -2.32% |
| O=C(NCc1ccc2c(c1)OCO2)C(=O)NCC1OCCN1S(=O)(=O)c1ccc(F)cc1 (stereo not given) | 1.47% |
| CCOC(=O)c1c(NC(=O)CCCN2CCOCC2)sc2c1CC(C)(C)OC2 | -0.04% |
| CC(NC(=O)c1ccc(S(=O)(=O)Nc2ccccc2)cc1)c1ccc(S(N)(=O)=O)cc1 (stereo not given) | 1.2% |
| COCc1ccc(C(=O)N2CCc3c([nH]c4ccccc34)C2c2ccccn2)s1 (stereo not given) | 2.71% |
| CCc1cc(C(=O)N(CC)CC(=O)Nc2c(F)cccc2F)sc1C | -0.43% |
| O=C(NNc1c2ccccc2nc2ccccc12)c1cc2ccccc2cc1O | 64% (active) |

Source: PubChem BioAssay AID504411 (The Scripps Research Institute Molecular Screening Center, 2011)
